Experiment [1] is described as follows: qHTS assay to identify small molecule agonists of the estrogen receptor alpha (ER-alpha) signaling pathway in the presence of an antagonist - cell viability counter screen (AID 1259386).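 Further: series mostly up to about 92 µM; cells exposed to compounds for 22 h at 37 °C before the viability read; nearly all actives have a fitted effect of over 30% in size.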 In a few lines:
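Cell viability in VM7Luc4E2 cells (endogenous full-length ER-alpha) measured by CellTiter-Fluor fluorescence in the same wells as the luciferase screen. Cells pre-cultured 5 days in charcoal-stripped serum, then treated 22 h with compounds at 15 concentrations plus 10.0nM ICI-182,780.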

The target in experiment [2] is Progesterone receptor (Homo sapiens) (UniProt P06401). The experiment is described as follows: qHTS assay to identify small molecule agonists of the progesterone receptor (PR) signaling pathway (AID 1346784; calls by dose curve; further: nearly all actives have a fitted effect of over 30% in size). In short, it runs like this: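 The screen uses PR-UAS-bla HEK 293T cells in charcoal-stripped serum (2%). Compounds are applied for 16 hr at 37C after a 6 hr pre-incubation, and reporter activity is detected with a FRET beta-lactamase substrate after 2 hr at room temperature.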
Sequence of Progesterone receptor (Homo sapiens) (P06401 whole entry, looked up): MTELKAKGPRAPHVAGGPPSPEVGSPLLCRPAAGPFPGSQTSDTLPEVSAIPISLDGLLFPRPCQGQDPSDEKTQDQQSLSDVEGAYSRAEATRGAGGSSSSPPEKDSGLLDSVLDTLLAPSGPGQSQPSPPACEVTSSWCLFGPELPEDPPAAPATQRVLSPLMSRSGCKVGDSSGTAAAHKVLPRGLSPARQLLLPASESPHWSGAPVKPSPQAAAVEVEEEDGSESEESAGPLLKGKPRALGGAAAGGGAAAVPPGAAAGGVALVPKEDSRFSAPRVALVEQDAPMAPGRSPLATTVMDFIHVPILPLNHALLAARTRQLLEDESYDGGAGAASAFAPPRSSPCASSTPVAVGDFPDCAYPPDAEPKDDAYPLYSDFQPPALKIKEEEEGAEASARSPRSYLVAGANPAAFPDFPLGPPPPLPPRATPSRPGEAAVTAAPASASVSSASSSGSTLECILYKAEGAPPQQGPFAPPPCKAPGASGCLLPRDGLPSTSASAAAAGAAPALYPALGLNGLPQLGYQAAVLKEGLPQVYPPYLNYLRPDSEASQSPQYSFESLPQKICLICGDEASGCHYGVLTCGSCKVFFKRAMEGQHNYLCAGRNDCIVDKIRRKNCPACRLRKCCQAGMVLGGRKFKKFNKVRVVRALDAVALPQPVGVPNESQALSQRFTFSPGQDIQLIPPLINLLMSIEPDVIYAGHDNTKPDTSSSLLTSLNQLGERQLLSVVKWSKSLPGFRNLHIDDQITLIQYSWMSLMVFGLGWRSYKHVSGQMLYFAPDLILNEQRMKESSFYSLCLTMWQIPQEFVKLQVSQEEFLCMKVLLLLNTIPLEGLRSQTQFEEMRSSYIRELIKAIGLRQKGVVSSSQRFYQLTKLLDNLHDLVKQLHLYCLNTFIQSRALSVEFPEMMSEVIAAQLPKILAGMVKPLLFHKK

Experiment [3] shares this target. Put plainly: qHTS assay to identify small molecule antagonists of the progesterone receptor (PR) signaling pathway (AID 1346795; active means well fitted inhibition curve with a large enough effect in the signal ratio in the repeat runs, not every such curve was filed as active; the % refers to the signal ratio; further: potency means the concentration at half of the fitted maximal effect). In short, it runs like this: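 After 6 hr plating at 37C in 2% stripped-serum medium, PR-UAS-bla HEK293T cells got compounds, then 1 nM R5020. Sixteen hours later, LiveBLAzer substrate was applied for 2 hr at room temperature and fluorescence was recorded.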

Experiment [4] in a line: qHTS assay to identify small molecule antagonists of the progesterone receptor (PR) signaling pathway - cell viability counter screen (AID 1346798). Further: nearly all actives have a fitted effect of over 50% in size. Further: potency means the concentration at half of the fitted maximal effect. In a few lines:
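Viability was determined by ATP-based luminescence (CellTiter-Glo) in PR-UAS-bla HEK293T cells cultured in 2% charcoal-stripped serum and incubated 16 hr with compounds under R5020 stimulation.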

The nature of experiment [5]: qHTS assay to identify small molecule agonists of the progesterone receptor (PR) signaling pathway - cell viability counter screen (AID 1346799; calls by dose curve; further: nearly all actives have a fitted effect of over 45% in size). In short, it runs like this:
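Viability was scored by ATP luminescence (CellTiter-Glo, 30 min, room temperature) in the same wells used for the reporter readout, after 16 hr compound exposure of PR-UAS-bla HEK293T cells.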

Experiment [6] can be described thus: qHTS assay to identify small molecule antagonists of the TGF-beta/Smad signaling pathway - cell viability counter screen (AID 1346824). Further: nearly all actives have a fitted effect of over 50% in size. In short, it runs like this: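 SBE-bla HEK 293T cells, incubated overnight, then compound plus 0.25 ng/mL TGF-beta1 (stock added) for 5 hr at 37 C. Viability was read in the same wells by CellTiter-Glo luminescence after 30 min at room temperature.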

The nature of experiment [7]: qHTS assay to identify small molecule agonists of the TGF-beta/Smad signaling pathway - cell viability counter screen (AID 1346829). Further: nearly all actives have a fitted effect of over 45% in size. Further: potency means the concentration at half of the fitted maximal effect. In a few lines:
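Luminescence from CellTiter-Glo, read after a 30 min room-temperature incubation, gives cell viability of SBE-bla HEK 293T cells treated 5 hr with compounds at 37 C.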

The nature of experiment [8]: qHTS assay to identify small molecule agonists of the TGF-beta/Smad signaling pathway (AID 1346859; active means well fitted activation curve with a large enough effect in the signal ratio in the repeat runs, not every such curve was filed as active; the % refers to the signal ratio; further: series mostly up to about 77 µM). In a few lines:
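Dual-wavelength fluorescence (460/530 nm emission) quantified beta-lactamase expression under the Smad binding element in HEK 293T cells following 5 hr compound treatment at 37 C.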

A short description of experiment [9]: Human pregnane X receptor (PXR) small molecule agonists, qHTS cell viability counter screen (AID 1346977). Further: nearly all actives have a fitted effect of over 50% in size. Further: potency means the concentration at half of the fitted maximal effect. In a few lines: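 HepG2 cells stably carrying the PXR-Luc reporter are cultured with 5% charcoal-stripped FBS and treated with compounds for 24hr. CellTiter-Fluor is added at 23hr and fluorescence is read after 1hr.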
A short description of experiment [10]: Caspase-3/7 induction in CHO-K1 cells by small molecules, qHTS cell viability counter screen (AID 1346979). Further: nearly all actives have a fitted effect of over 35% in size. Further: potency means the concentration at half of the fitted maximal effect. In short, it runs like this:
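Seeding: 1,500 CHO-K1 cells/well. Rest: 5hr, 37C. Treatment: compounds in DMSO, 16hr. Read: CellTiter-Fluor, 1hr, fluorescence.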

Experiment [11] can be described thus: Caspase-3/7 induction in CHO-K1 cells by small molecules, qHTS assay (AID 1346980). Further: nearly all actives have a fitted effect of over 15% in size. In a few lines:
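Wild-type CHO-K1 cells exposed to compounds for 17hr at 37 C, 5% CO2. Caspase-3/7 activity then measured by Caspase-Glo 3/7 luminescence after 30min at room temperature.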

The nature of experiment [12]: Caspase-3/7 induction in HepG2 cells by small molecules, qHTS cell viability counter screen (AID 1346981). Further: series mostly up to about 92 µM; nearly all actives have a fitted effect of over 30% in size. In a few lines: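 Wild-type HepG2 cells, 2,000/well, settled 5 hr at 37 C, 5% CO2 before compound addition. Viability read by CellTiter-Fluor fluorescence, reagent added after 16 hr compound exposure, then 1 hr at 37C, in the same wells as the caspase read.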

Experiment [13] has as its target Nuclear receptor subfamily 1 group I member 2 (Homo sapiens) (UniProt O75469). The experiment is described as follows: Human pregnane X receptor (PXR) small molecule agonists, qHTS assay (AID 1346982). Further: nearly all actives have a fitted effect of over 35% in size. Further: potency means the concentration at half of the fitted maximal effect. In short, it runs like this:
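PXR-Luc HepG2 reporter cells (CYP3A4-driven luciferase) in 5% charcoal-stripped FBS medium, plated 5 h before compound addition, then treated 24 h at 37C. Luciferase read by ONE-Glo luminescence after 30 min at room temperature.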

Experiment [14] deals with Nuclear receptor subfamily 1 group I member 2 (Rattus norvegicus) (UniProt Q9R1A7). The experiment is described as follows: Rat pregnane X receptor (rPXR) activation by small molecules, qHTS assay (AID 1346983). Further: nearly all actives have a fitted effect of over 20% in size. The conditions noted are these: rPXR luciferase reporter cells, One-Glo luminescence, 24 h; max activation: stronger effect = higher value. In short, it runs like this: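 Cell-based rPXR activation assay: rPXR cells, 2,000 per well, rested 5hr at 37 C, then exposed to compounds in DMSO for 24 hr at 37 C. Luciferase activity read by One-Glo luminescence after 30 min at room temperature.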
Sequence of Nuclear receptor subfamily 1 group I member 2 (Rattus norvegicus) (Q9R1A7 whole entry, looked up): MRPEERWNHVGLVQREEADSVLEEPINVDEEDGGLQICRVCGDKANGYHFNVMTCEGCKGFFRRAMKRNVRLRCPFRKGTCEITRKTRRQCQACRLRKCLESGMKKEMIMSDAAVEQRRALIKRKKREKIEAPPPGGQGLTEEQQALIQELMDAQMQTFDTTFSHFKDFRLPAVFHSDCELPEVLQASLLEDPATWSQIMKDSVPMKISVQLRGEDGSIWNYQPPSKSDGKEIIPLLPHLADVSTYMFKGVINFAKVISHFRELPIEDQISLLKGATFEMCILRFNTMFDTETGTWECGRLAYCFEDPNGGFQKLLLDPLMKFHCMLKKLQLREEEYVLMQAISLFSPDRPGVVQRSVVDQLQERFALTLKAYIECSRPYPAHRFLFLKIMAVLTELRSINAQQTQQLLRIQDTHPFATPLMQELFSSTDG

Experiment [15] addresses Nuclear receptor subfamily 1 group I member 2 (Homo sapiens) (UniProt O75469). Put plainly: CYP3A4 induction through human pregnane X receptor (PXR) by small molecules, qHTS assay (AID 1346984). Further: nearly all actives have a fitted effect of over 40% in size. In a few lines: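 DPX-2 HepG2 cells carrying a PXR response element and CYP3A4-promoter luciferase construct, treated with compounds 24 hr at 37C. Then P450-Glo CYP3A4 Luciferin-IPA substrate (3uM final) for 3 hr at 37C, One-Glo added, luminescence read.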

The target is the same in experiment [16]. The experiment is described as follows: Human pregnane X receptor (PXR) activation by small molecules, qHTS assay (AID 1346985). Further: nearly all actives have a fitted effect of over 40% in size. Further: potency means the concentration at half of the fitted maximal effect. In a few lines:
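DPX-2 cells (HepG2 co-transfected with a PXR response element and a CYP3A4-promoter luciferase construct) were seeded at 2,000 per well, rested 5 hr at 37C, then exposed to DMSO-dissolved compounds for 24 hr. Activation was read as luciferase luminescence.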

Experiment [17] deals with Cytochrome P450 2D6 (Homo sapiens) (UniProt P10635). Put plainly: Cytochrome P450 Family 2 Subfamily D Member 6 (CYP2D6) small molecule antagonists: luciferase reporter qHTS assay (AID 1671196). Further: nearly all actives have a fitted effect of over 50% in size. Further: potency means the concentration at half of the fitted maximal effect. In short, it runs like this: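 Cell-free P450-Glo system: CYP2D6 with proluciferin substrate was pre-incubated with compound for 10 min, then reacted with NADPH regeneration for 1 h at room temperature. Luciferin product was detected after 20 min, and data were reported as relative luminescence units.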
Sequence of Cytochrome P450 2D6 (Homo sapiens) (P10635 whole entry, looked up): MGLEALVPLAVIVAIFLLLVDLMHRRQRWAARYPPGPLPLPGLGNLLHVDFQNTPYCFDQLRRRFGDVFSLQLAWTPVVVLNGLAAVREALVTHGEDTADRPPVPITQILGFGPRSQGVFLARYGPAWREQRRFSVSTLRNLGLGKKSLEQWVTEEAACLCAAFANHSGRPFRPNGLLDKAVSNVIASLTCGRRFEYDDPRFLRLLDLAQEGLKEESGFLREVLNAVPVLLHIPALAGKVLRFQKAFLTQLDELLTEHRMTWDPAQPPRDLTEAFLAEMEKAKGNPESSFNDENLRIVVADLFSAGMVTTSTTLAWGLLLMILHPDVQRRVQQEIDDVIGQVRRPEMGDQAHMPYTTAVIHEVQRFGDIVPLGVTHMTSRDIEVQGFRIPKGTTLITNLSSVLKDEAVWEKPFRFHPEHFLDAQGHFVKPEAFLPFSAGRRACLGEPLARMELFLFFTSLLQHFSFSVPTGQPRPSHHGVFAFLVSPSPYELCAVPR

For experiment [18], the target named is Thyrotropin-releasing hormone receptor (Homo sapiens) (UniProt P34981). The experiment is described as follows: qHTS assay to identify small molecule agonists of the thyrotropin-releasing hormone receptor (TRHR) signaling pathway (AID 1346891; calls by dose curve; further: series mostly up to about 58 µM). In short, it runs like this: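 Kinetic fluorescence (3 min, 1 s intervals) reported intracellular calcium after compound transfer onto TRHR-Hek293 cells pre-loaded with dye for 2 h at 37 °C.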
Sequence of Thyrotropin-releasing hormone receptor (Homo sapiens) (P34981 whole entry, looked up): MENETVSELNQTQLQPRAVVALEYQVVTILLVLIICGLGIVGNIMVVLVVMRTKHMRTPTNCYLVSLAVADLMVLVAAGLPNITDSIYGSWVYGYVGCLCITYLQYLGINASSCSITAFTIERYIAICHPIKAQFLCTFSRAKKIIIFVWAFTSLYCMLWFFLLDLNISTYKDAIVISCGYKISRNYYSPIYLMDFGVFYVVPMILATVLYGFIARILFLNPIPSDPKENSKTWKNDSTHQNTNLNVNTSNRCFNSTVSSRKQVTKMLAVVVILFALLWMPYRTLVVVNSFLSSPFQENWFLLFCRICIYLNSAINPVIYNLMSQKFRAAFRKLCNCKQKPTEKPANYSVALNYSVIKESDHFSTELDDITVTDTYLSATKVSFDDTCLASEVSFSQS

Experiment [19] can be described thus: Caspase-3/7 induction in HepG2 cells by small molecules, qHTS assay (AID 1346978). Further: nearly all actives have a fitted effect of over 15% in size. In a few lines: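 Wild-type HepG2 cells, 2,000/well, settled 5 hr at 37 C and 5% CO2, then compound-treated for 17 hr; caspase-3/7 activity read by luminescent Caspase-Glo 3/7 after 30 min at room temperature.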
Experiment [20] has as its target Thyrotropin-releasing hormone receptor (Homo sapiens) (UniProt P34981). Put plainly: qHTS assay to identify small molecule antagonists of the thyrotropin-releasing hormone receptor (TRHR) signaling pathway (AID 1346877; active means well fitted inhibition curve with a large enough effect in the repeat runs, not every such curve was filed as active; further: series mostly up to about 51 µM). In short, it runs like this: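 TRHR-expressing HEK293 cells loaded with calcium dye for 2 h at 37 C; compounds pre-incubated 5 min at room temperature before TRH challenge at 1 nM final. Intracellular calcium fluorescence read kinetically for 3 min; 15 concentrations in triplicate.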

From PubChem BioAssay (Tox21) come the findings set out here.

Structures are written as SMILES. “And” between values parts separate entries of the source, which are not always exact repeats. Equal values may be shown once. Inconclusive results are not listed. More than one record can exist for a structure, and the calls need not agree. The source made the active and inactive calls. Unless noted, the call rests on the fitted dose curve; in most records, active means well fitted curve in the direction sought with a large enough effect in the repeat runs; inconclusive means weak or mixed curves; inactive means no such curve, though single readings can be large; an effect the other way counts as inactive or inconclusive.
On the % scale 0 is the no-effect control and ±100 the full control effect.

Sequence of Nuclear receptor subfamily 1 group I member 2 (Homo sapiens) (O75469 whole entry, looked up): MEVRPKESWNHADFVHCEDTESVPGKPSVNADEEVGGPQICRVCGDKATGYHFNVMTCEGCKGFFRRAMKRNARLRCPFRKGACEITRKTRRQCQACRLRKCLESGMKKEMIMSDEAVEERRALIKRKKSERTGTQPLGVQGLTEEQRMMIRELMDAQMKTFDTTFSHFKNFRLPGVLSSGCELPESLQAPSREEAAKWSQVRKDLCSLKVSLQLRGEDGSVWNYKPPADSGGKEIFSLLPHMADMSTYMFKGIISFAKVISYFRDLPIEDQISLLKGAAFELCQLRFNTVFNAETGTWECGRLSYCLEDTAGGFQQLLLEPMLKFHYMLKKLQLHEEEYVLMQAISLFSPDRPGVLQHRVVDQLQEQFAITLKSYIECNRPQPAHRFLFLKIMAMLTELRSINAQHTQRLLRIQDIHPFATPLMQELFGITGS

Regarding `Oc1cccc(O)c1`, the Potency entry in experiment [1], in experiment [2], in experiment [3], in [4], in experiment [5] and in [6] was “inactive” in each case. Moreover, the Potency result in experiment [7], in [9], in experiment [10], in experiment [12], in [15] and in [16] was “inactive” each time. The Potency entry in experiment [17] was “inactive”. Moreover, the call in [8] and in experiment [11] was inactive. In addition, the Potency in experiment [13] was 47.1 µM (active) and inactive. Moreover, in [14], the max activation was -3.43% (inactive).

With `Nc1cccc(N)c1`, the Potency result in [1], in [4], in experiment [5], in experiment [6], in [7] and in [18] was “inactive” throughout. Also, the Potency result in [9], in experiment [19], in [10] and in experiment [12] was “inactive” in each case. The molecule was called inactive in experiment [8] and in [11]. Further, the Potency is 54.4 µM (active) and inactive in experiment [13]; 39.8 µM (active) and 31.3 µM (active) and inactive in [17].

Take `CC(C)(C)CC(C)(C)c1ccc(O)c(-n2nc3ccccc3n2)c1`: the Potency result in experiment [1], in experiment [2], in [3], in [18], in experiment [9] and in experiment [19] was “inactive” each time. The Potency result in experiment [10], in [12] and in experiment [15] was “inactive” throughout. Also, the Potency in experiment [4] is 49.2 µM (active); in experiment [7], 44.3 µM (active) and inactive; in [13], 27.7 µM (active) and 11.9 µM (active); in experiment [16] it was 7.94 µM (active); in experiment [17] it was 40.5 µM (active) and inactive. Also, the molecule was classed as inactive in experiment [8] and in [11]. Also, the max activation in [14] is -2.63% (inactive).

For `O=C1OC(c2ccc(O)cc2)(c2ccc(O)cc2)c2ccccc21`, the Potency entry in experiment [1], in experiment [2], in experiment [4], in experiment [6], in experiment [7] and in experiment [19] was “inactive” in each case. In addition, the Potency entry in experiment [12] was “inactive”. In addition, the Potency in experiment [3] was 24.3 µM (active); in experiment [9], 50.1 µM (active) and inactive; in experiment [10] it was 30.4 µM (active) and inactive; in experiment [13], 48.2 µM (active) and 27.3 µM (active) and 23.7 µM (active); in [17], 71 µM (active) and inactive. Besides, the molecule was called inactive in [8] and in experiment [11].

As for `CC(O)COc1ccccc1` (centres undefined), the Potency entry in experiment [1], in experiment [2], in experiment [3], in [4], in [5] and in experiment [6] was “inactive” each time. The Potency result in experiment [7], in experiment [9], in experiment [10], in [12], in [13] and in experiment [15] was “inactive” throughout. Moreover, the Potency entry in experiment [16] and in experiment [17] was “inactive” throughout. Further, the outcome in experiment [8] and in experiment [11] was inactive. Moreover, the max activation in [14] was -1.1% (inactive).

Regarding `C[C@]12CC[C@@H]3c4ccc(O)cc4CC[C@H]3[C@@H]1CCC2=O`, the Potency result in experiment [1], in [2], in experiment [4], in [5], in experiment [6] and in [7] was “inactive” each time. The Potency entry in experiment [18], in [9], in experiment [19], in [10] and in experiment [12] was “inactive” in each case. The molecule was classed as inactive in experiment [8] and in [11].

Take `Cc1cccc(Nc2cc(Cl)nc(SCC(=O)O)n2)c1C`: the Potency result in experiment [1], in experiment [2], in experiment [4], in experiment [5], in experiment [6] and in experiment [7] was “inactive” in each case. Moreover, the Potency entry in experiment [18], in experiment [9], in experiment [10], in experiment [12] and in [17] was “inactive” throughout. For the same molecule, the result in [8], in experiment [20] and in experiment [11] was inactive. Besides, the Potency in experiment [13] is 61.1 µM (active) and inactive.

As to `CCN1CCCC1=O`, the Potency result in experiment [1], in experiment [4], in experiment [5], in experiment [6], in [7] and in [18] was “inactive” each time. Moreover, the Potency result in experiment [9], in experiment [19], in experiment [10], in experiment [12], in experiment [13] and in [15] was “inactive” each time. Also, the Potency result in experiment [16] and in experiment [17] was “inactive” in each case. Further, the molecule was called inactive in experiment [8] and in experiment [11]. Besides, in experiment [14], the max activation is 3.15% (inactive).
